The results in this text go back to the antibiotic and cytotoxicity screens of Wong et al. (2023).

About 3,300 (8.5%) of roughly 39,000 compounds were called active. The full list was thinned out, with actives kept by preference.

The test has as its system HepG2. Description: cytotoxicity call (relative viability < 0.9). The note with it: 10 µM.
For `C[C@H]1CN([C@@H](C)CO)C(=O)c2cc(C#Cc3ccccc3F)cnc2O[C@H]1CN(C)S(=O)(=O)c1ccccc1F`, the cytotoxicity call is “inactive”.

Regarding `COc1ccccc1C(=O)Nc1ccc2c(c1)C(=O)N(C)[C@@H]1CC[C@@H](CC(=O)NCCc3ccncc3)O[C@H]1CO2`, the cytotoxicity call is “inactive”.

In the case of `CC1(C)S[C@H]2[C@@H](NC(=O)[C@@H](NC(=O)N3CCN(S(C)(=O)=O)C3=O)c3ccccc3)C(=O)N2[C@@H]1C(=O)O`, the cytotoxicity call was “inactive”.

In the case of `COc1c(-c2ccccc2)oc2c(ccc3ccoc32)c1=O`, the cytotoxicity call was “inactive”.

With `NCCCCCc1nnc(SCC(N)=O)o1`, the cytotoxicity call is “inactive”.

Consider `C[C@H]1CN([C@@H](C)CO)C(=O)c2cccc(NC(=O)c3cnccn3)c2O[C@H]1CN(C)C(=O)Nc1ccccc1`, for which the cytotoxicity call is “inactive”.

`C[C@@H]1CN([C@H](C)CO)C(=O)c2cccc(NC(=O)c3cnccn3)c2O[C@H]1CN(C)Cc1ccncc1`: the cytotoxicity call was “inactive”.

Take `C[C@@H]1CN([C@H](C)CO)C(=O)Cc2cc(NC(=O)CCC(F)(F)F)ccc2O[C@H]1CN(C)Cc1ccc(Oc2ccccc2)cc1`: the cytotoxicity call was “active”.

On to `C[C@H](CO)N1C[C@H](C)[C@H](CN(C)S(=O)(=O)c2cn(C)cn2)Oc2ccc(NC(=O)C3CCCCC3)cc2C1=O`, for which the cytotoxicity call is “inactive”.

Turning to `COc1ccc(NC(=O)N(C)C[C@H]2OCCCC[C@H](C)Oc3ccc(NC(=O)C4CCCCC4)cc3C(=O)N([C@@H](C)CO)C[C@@H]2C)cc1`, the cytotoxicity call was “inactive”.

Regarding `COCC(=O)Nc1ccc2c(c1)C(=O)N(C)[C@@H]1CC[C@H](CC(=O)NCc3ccc(OC)cc3)O[C@H]1CO2`, the cytotoxicity call was “inactive”.

`C[C@@H]1CN([C@@H](C)CO)C(=O)c2cc(NC(=O)C3CCCCC3)ccc2O[C@@H](C)CCCCO[C@@H]1CN(C)CC1CCCCC1`: the cytotoxicity call is “inactive”.

Take `C[C@H](CO)N1C[C@H](C)[C@H](CN(C)C(=O)Nc2ccccc2)Oc2ccc(NC(=O)Nc3ccc(C(F)(F)F)cc3)cc2CC1=O`: the cytotoxicity call is “active”.

As to `COc1ccc(CNC(=O)N(C)C[C@@H]2OCc3ccccc3-c3c(n(C)c4ccccc34)C(=O)N([C@@H](C)CO)C[C@H]2C)cc1`, the cytotoxicity call is “inactive”.

Regarding `C[C@H](CO)N1C[C@H](C)[C@@H](CN(C)C(=O)Nc2ccc(C(F)(F)F)cc2)Oc2ccc(NC(=O)Nc3ccc(C(F)(F)F)cc3)cc2CC1=O`, the cytotoxicity call is “active”.

Turning to `C[C@H](CO)N1C[C@H](C)[C@@H](CN(C)C(=O)NC2CCCCC2)OCCCC[C@H](C)Oc2ccc(NC(=O)Nc3ccccc3)cc2C1=O`, the cytotoxicity call was “inactive”.

With `O=S(=O)(NCC[C@@H]1CC[C@@H](NS(=O)(=O)c2ccccc2Cl)[C@H](CO)O1)c1ccc(F)cc1`, the cytotoxicity call is “inactive”.

For the molecule `COCCNC(=O)C[C@H]1CC[C@@H](NS(=O)(=O)c2ccc(C)cc2)[C@H](CO)O1`, the cytotoxicity call is “inactive”.

Turning to `O=C(NCc1ccccc1)C1=C[C@H](c2ccc(Br)cc2)C[C@H](OCc2ccc(CO)cc2)O1`, the cytotoxicity call was “inactive”.

As for `C[C@H](CO)N1C[C@H](C)[C@H](CN(C)S(C)(=O)=O)Oc2ccc(NS(=O)(=O)c3cccs3)cc2CC1=O`, the cytotoxicity call is “inactive”.

Take `C[C@H]1CCCCO[C@H](CN(C)C(=O)C2CCCCC2)[C@@H](C)CN([C@@H](C)CO)C(=O)c2cc(NC(=O)CCC(F)(F)F)ccc2O1`: the cytotoxicity call is “inactive”.

On to `C[C@H]1CN([C@@H](C)CO)C(=O)c2cc(NC(=O)Nc3ccc(C(F)(F)F)cc3)ccc2O[C@@H]1CN(C)Cc1ccc(Oc2ccccc2)cc1`, for which the cytotoxicity call was “inactive”.

`C[C@H]1CN([C@@H](C)CO)C(=O)Cc2cc(NC(=O)Nc3ccccc3)ccc2O[C@@H]1CN(C)Cc1ccc(C(=O)Nc2ccccc2N)cc1`: the cytotoxicity call is “inactive”.

On to `COc1ccc(NC(=O)Nc2ccc3c(c2)C(=O)N([C@@H](C)CO)C[C@H](C)[C@@H](CN(C)Cc2ccc(C(F)(F)F)cc2)OCCCC[C@@H](C)O3)cc1`, for which the cytotoxicity call is “active”.

With `Cc1c(N2CCCC2)cc2c(c1-n1cccc1)C(C)(C)CC2(C)C`, the cytotoxicity call was “inactive”.

On to `C[C@@H]1CCCCO[C@@H](CN(C)C(=O)Nc2ccccc2)[C@H](C)CN([C@@H](C)CO)C(=O)c2cc(NS(=O)(=O)c3ccc(F)cc3)ccc2O1`, for which the cytotoxicity call is “inactive”.

On to `COc1ccccc1C#Cc1ccc2c(c1)O[C@@H](CN(C)Cc1ccncc1)[C@@H](C)CN([C@@H](C)CO)S2(=O)=O`, for which the cytotoxicity call was “inactive”.

For `CN(C)CC(=O)N1CC(=O)N2[C@H](CO)[C@@H](c3ccc(C#Cc4cccnc4)cc3)[C@H]2C1`, the cytotoxicity call was “inactive”.

Regarding `C[C@H](CO)N1C[C@H](C)[C@H](CN(C)C(=O)Nc2ccccc2)OCCCC[C@H](C)Oc2ccc(NC(=O)NC3CCCCC3)cc2C1=O`, the cytotoxicity call was “inactive”.

Take `C[C@H](CO)N1C[C@H](C)[C@H](CN(C)CC2CCCCC2)Oc2ccc(NC(=O)Nc3ccc(F)cc3)cc2C1=O`: the cytotoxicity call is “inactive”.

Consider `Cn1ncc2c(NN3C(=O)CCC3=O)ncnc21`, for which the cytotoxicity call is “inactive”.

For `C[C@@H]1CCCCO[C@H](CN(C)Cc2ccccc2)[C@H](C)CN([C@@H](C)CO)C(=O)c2cc(NC(=O)NC3CCCCC3)ccc2O1`, the cytotoxicity call is “active”.

Consider `COc1ccc(NC(=O)N(C)C[C@@H]2Oc3ccc(NC(=O)CCCCCC(=O)Nc4ccccc4N)cc3CC(=O)N([C@@H](C)CO)C[C@H]2C)cc1`, for which the cytotoxicity call is “inactive”.

Turning to `COc1ccc(S(=O)(=O)N(C)C[C@H]2OCCCC[C@@H](C)Oc3ccc(NS(C)(=O)=O)cc3C(=O)N([C@H](C)CO)C[C@@H]2C)cc1`, the cytotoxicity call was “inactive”.

In the case of `COCC(=O)N1C[C@@H](C)[C@@H](OC)CN(C)C(=O)c2ccc(NC(=O)c3cc(C)on3)cc2OC[C@@H]1C`, the cytotoxicity call was “inactive”.

As to `COc1ccc(NC(=O)Nc2ccc3c(c2)CC(=O)N([C@@H](C)CO)C[C@@H](C)[C@H](CN(C)S(=O)(=O)c2cn(C)cn2)O3)cc1`, the cytotoxicity call is “inactive”.

For the molecule `C[C@H](CO)N1C[C@H](C)[C@H](CN(C)Cc2ccc(Cl)c(Cl)c2)Oc2c(NC(=O)Nc3ccc4c(c3)OCO4)cccc2C1=O`, the cytotoxicity call is “inactive”.

For `C[C@H](CO)N1C[C@H](C)[C@H](CN(C)C(=O)Nc2cccc3ccccc23)OCCCC[C@H](C)Oc2ccc(NS(=O)(=O)c3cn(C)cn3)cc2C1=O`, the cytotoxicity call is “inactive”.

Turning to `Cc1ccc(S(=O)(=O)N(C)C[C@H]2Oc3ccc(NC(=O)Nc4cccc5ccccc45)cc3CC(=O)N([C@@H](C)CO)C[C@@H]2C)cc1`, the cytotoxicity call was “inactive”.

As to `C[C@@H]1CN([C@H](C)CO)C(=O)Cc2cc(NC(=O)Nc3ccc4c(c3)OCO4)ccc2O[C@@H]1CN(C)Cc1ccc(-c2ccccc2)cc1`, the cytotoxicity call was “active”.

`CC1CC(OC(=O)c2ccccc2O)CC(C)(C)C1` (centres undefined): the cytotoxicity call is “active”.

On to `C=CCN1C(=O)[C@]2(O[C@H](CCn3cc([C@H](O)c4ccccc4)nn3)[C@@H]([Si](C)(C)c3ccc(OC)cc3)[C@@H]2C)c2cc(N3C(=O)c4cccc5cccc3c45)ccc21`, for which the cytotoxicity call was “inactive”.

With `C[C@H]1CN([C@@H](C)CO)C(=O)c2cccc(NS(=O)(=O)c3cn(C)cn3)c2O[C@H]1CN(C)S(C)(=O)=O`, the cytotoxicity call was “inactive”.

Take `NC(=O)CC[C@@H](N)C(=O)O`: the cytotoxicity call was “inactive”.

With `C[C@@H]1CCCCO[C@@H](CN(C)C(=O)Nc2ccccc2)[C@H](C)CN([C@@H](C)CO)C(=O)c2cc(NC(=O)Cc3ccccc3)ccc2O1`, the cytotoxicity call is “inactive”.

As for `COc1ccc(S(=O)(=O)Nc2ccc3c(c2)C(=O)N([C@@H](C)CO)C[C@H](C)[C@H](CN(C)CC2CCCCC2)OCCCC[C@@H](C)O3)cc1`, the cytotoxicity call was “inactive”.

As to `C[C@H](CO)N1C[C@H](C)[C@H](CN(C)C(=O)Nc2ccccc2)Oc2ccc(NS(=O)(=O)c3cn(C)cn3)cc2C1=O`, the cytotoxicity call was “active”.

As for `CNC(=O)C[C@H]1C[C@@H]2CN(S(=O)(=O)c3cccnc3)C[C@@H]2O1`, the cytotoxicity call is “inactive”.

Take `COc1ccc(NC(=O)Nc2ccc3c(c2)C(=O)N([C@H](C)CO)C[C@H](C)[C@@H](CN(C)S(=O)(=O)c2ccccc2)OCCCC[C@@H](C)O3)cc1`: the cytotoxicity call was “inactive”.

On to `C[C@@H]1CN([C@H](C)CO)C(=O)c2cc(NS(=O)(=O)c3ccc(F)cc3)ccc2O[C@H]1CN(C)Cc1ccc(-c2ccccc2)cc1`, for which the cytotoxicity call was “active”.

Turning to `N[C@H]1CC[C@H](CCn2cc(C3CCCCC3)nn2)O[C@@H]1CO`, the cytotoxicity call was “inactive”.

For the molecule `C[C@@H]1CN([C@H](C)CO)C(=O)Cc2cc(NC(=O)C3CCCCC3)ccc2O[C@@H]1CN(C)Cc1ccc(C(=O)Nc2ccccc2N)cc1`, the cytotoxicity call is “active”.

In the case of `Nc1ncnc2c([C@@H]3N[C@H](CO)[C@@H](O)[C@H]3O)c[nH]c12`, the cytotoxicity call is “inactive”.

As to `O=C(NCCCN1CCOCC1)c1cccnc1`, the cytotoxicity call was “inactive”.

Regarding `COc1cc2nccc(Oc3ccc(NC(=O)c4cn(C(C)C)c(=O)n(-c5ccc(F)cc5)c4=O)cc3F)c2cc1OC`, the cytotoxicity call is “active”.

Regarding `C[C@@H]1CCCCO[C@@H](CN(C)Cc2ccc(C(=O)O)cc2)[C@H](C)CN([C@H](C)CO)C(=O)c2cc(NC(=O)Nc3ccccc3)ccc2O1`, the cytotoxicity call is “inactive”.

Turning to `Nc1nc(S)c2nc[nH]c2n1`, the cytotoxicity call was “active”.

For the molecule `Oc1cc(O)c2cc(O)c(-c3ccc(O)c(O)c3)[o+]c2c1.[Cl-]`, the cytotoxicity call was “inactive”.

Consider `CC(C)NC(=O)Nc1ccc2c(c1)C(=O)N([C@H](C)CO)C[C@H](C)[C@@H](CN(C)Cc1ccccc1)OCCCC[C@@H](C)O2`, for which the cytotoxicity call is “inactive”.
